Reference: PubChem BioAssay (NCI)
This is part of a sample that, as a whole, favours compounds with a hit. Of some 83,000 tested, about 20% had one in any assay.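 96-well plates, one dose, 48 hours. Percent growth reported; active if below 10.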 A number with no mark means an inactive call. Active and inactive are the calls of the source.

Experiments:
Assay in all cases: NCI-60 one-dose screen, 48 h (100 = growth as untreated, 0 = no growth, -100 = all killed)
SR leukemia = conditions: 10 µM
RPMI-8226 leukemia = conditions: 10 µM
OVCAR-8 ovarian = conditions: 10 µM
OVCAR-5 ovarian = conditions: 10 µM
OVCAR-4 ovarian = conditions: 10 µM
SK-OV-3 ovarian = conditions: 10 µM
OVCAR-3 ovarian = conditions: 10 µM
HS 578T breast = conditions: 10 µM
NCI/ADR-RES ovarian = conditions: 10 µM
T-47D breast = conditions: 10 µM
BT-549 breast = conditions: 10 µM
MDA-MB-435 melanoma = conditions: 10 µM
SW-620 colon = conditions: 10 µM
MCF7 breast = conditions: 10 µM unless noted
HCT-116 colon = conditions: 10 µM
HCC-2998 colon = conditions: 10 µM
KM12 colon = conditions: 10 µM
IGROV1 ovarian = conditions: 10 µM

SMILES | growth (SR leukemia) | growth (RPMI-8226 leukemia) | growth (OVCAR-8 ovarian) | growth (OVCAR-5 ovarian) | growth (OVCAR-4 ovarian) | growth (SK-OV-3 ovarian) | growth (OVCAR-3 ovarian) | growth (HS 578T breast) | growth (NCI/ADR-RES ovarian) | growth (T-47D breast) | growth (BT-549 breast) | growth (MDA-MB-435 melanoma) | growth (SW-620 colon) | growth (MCF7 breast) | growth (HCT-116 colon) | growth (HCC-2998 colon) | growth (KM12 colon) | growth (IGROV1 ovarian)
CCC(C)(O)c1ccc(C)cc1 (stereo not given) | 105% | 96.7% | 104% | 101% | 106% | 97.8% | 107% | 112% | 110% | 104% | 105% | 106% | 98.2% | 100% | 108% | 105% | 100% | –
CN(C)CCC(=O)c1ccc(O)cc1 | 105% | 89.6% | 102% | 115% | 108% | 110% | – | 112% | 106% | 96.4% | – | 110% | 107% | 97.7% | 106% | 104% | 99.9% | 113%
NC(=S)NN=C1CCCC1 | 88% | 72.6% | 68.8% | 115% | 74.4% | 110% | 47.6% | 95.5% | 42.9% | 40.8% | 107% | 103% | 72.8% | 21.7% | 8.81% (active) | 97.7% | 101% | –
O=C1Cc2ccccc2C(=O)O1 | 79.3% | 93.4% | 102% | 106% | 112% | 114% | 127% | 107% | 114% | 108% | 101% | 107% | 105% | 102% | 98.2% | 112% | 115% | –
CCCCN(CCCC)CCCO | 113% | 158% | 99.8% | 99.4% | 108% | 110% | 101% | – | 105% | 107% | – | 117% | 120% | 96.7% | 110% | 94.1% | – | –
Cc1ccc(Cl)cc1N1C(=O)CC(Sc2ccccc2N)C1=O (stereo not given) | 101% | 91.3% | 87.8% | 105% | 101% | – | 106% | 103% | 101% | 103% | 111% | 102% | 108% | 90.2% | 111% | 101% | 112% | –
CNC(=O)c1ccccc1CC1(O)c2ccccc2Oc2ccccc21 | 8.48% (active) | 70.5% | 74.4% | 80.4% | 83.6% | – | 24.7% | 63.5% | 29% | 49.4% | 65% | -51.3% (active) | 29.2% | 25.6% | 32.4% | 80.9% | – | 43%
Oc1ccccc1-c1nnco1 | 90.4% | 86.8% | 98.9% | 107% | 83.1% | – | 101% | 45.1% | 93.1% | 82% | 77.5% | 91.5% | 98.3% | 102% | 106% | 104% | 100% | 86.3%
N#Cc1c(N)sc(=S)c2c1CCCC2 | 93.6% | 95.1% | 103% | 108% | 102% | – | 113% | 104% | 104% | 95.7% | 98.5% | 109% | 112% | 93.3% | 104% | 106% | – | –
CC1CCCCN1C(=S)Nc1ccc(S(=O)(=O)N2CCCCC2)cc1 (stereo not given) | 81.1% | 74.7% | 106% | 100% | 90.4% | – | 97.7% | 88.9% | 107% | – | 93.4% | 96.3% | 93.2% | 102% | 91.5% | 112% | 97.1% | –
